Measurements as given in ChEMBL document CHEMBL4513216, “Probing the Open Global Health Chemical Diversity Library for Multistage-Active Starting Points for Next-Generation Antimalarials” (ACS Infect Dis, 2020).
The whole screen tested about 68,000 compounds, of which about 2,700 (4%) showed an effect of 50% or more. The sample as a whole holds a higher share of strong results than the screen did.

System: Plasmodium berghei
Experiment: Screen against P. berghei liver stage (PbLuc), transformed with Luciferase, at 2uM
Type: functional, HepG2
Conditions: tested at 2 uM

Compound | INHIBITION [%]
Cc1nccn1C1CCCN(C(=O)c2sccc2-n2cnnn2)C1 (centres undefined) | -13.92
Cc1nnsc1CN(C)C(=O)CN1CC2(CCNCC2)OC1=O | -7.96
CCCC(NC(=O)c1cc(C2CC2)[nH]n1)c1nnc2ccccn12 (centres undefined) | 19.42
Cc1cc(N(C)C)nc(N2CCN(Cc3nccn3C)CC2)n1 | 50.61
Cc1c(F)cccc1S(=O)(=O)NCC(C)(C)CC(C)O (centres undefined) | 15.2
CC(C)CC(=O)NCc1cccc(OCCN(C)C2CCOCC2)c1 | 74.08
Cc1cccc(-n2nc(CC(C)C)nc2CS(C)(=O)=O)c1 | 3.92
CNc1cc(C2CCCN(C(=O)c3ccc(=O)[nH]n3)C2)ccn1 (centres undefined) | 27.54
Cc1cc(C)nc(N2CCN(Cc3nccn3C)CC2)n1 | 5.78
CCOc1ccccc1CNC(=O)N(CC)C(C)c1cccnc1 (centres undefined) | 21.97
c1ncn(CC2CCCN(Cc3noc(C4CC4)n3)C2)n1 (centres undefined) | 29.54
CC(C)c1nn(C)c(N(C)C)c1CNCCC(=O)NC1CCCCC1 | 39.72
NC(=O)NC(=O)C(c1ccccc1)N1CCN(Cc2ccsc2)CC1 (centres undefined) | 50.3
Cc1nnc(CNC(C)c2cc(C)c(F)c(C)c2)s1 (centres undefined) | 31.51
CCC(NCc1ccccc1)c1ccccc1OCC(=O)NC (centres undefined) | -3.09
FC(F)(F)c1ccnc(N2CCCC(N3CCOCC3)C2)c1 (centres undefined) | 60.13
Cc1nn(C)c(Cl)c1C1CCCN1CC(=O)NCc1ccco1 (centres undefined) | 33.61
Cc1ccc(O)c(C(=O)N2CCOCC2c2c(C)n[nH]c2C)c1 (centres undefined) | 24.02
Cc1ccc(C(=O)N2CCC3(CC2)CN(CCN(C)C)C(=O)O3)c(F)c1 | 57.34
CC(C)(C)c1nc(CN2CCCC2c2nnc3ccccn23)no1 (centres undefined) | -12.01
CC(C)N1CCC2(CCCN(C(=O)c3cncn3C)C2)CC1 | 51.36
COC(=O)c1ncccc1N1CCCCC1 | -18.04
CC(C)Oc1ccc(CN)c(C(F)(F)F)c1 | 28.94
CN(C(=O)CCC(F)(F)F)c1cccc2ncccc12 | 59.67
CN(C)C(C(=O)N1CCC(N2CCSCC2)CC1)c1ccccc1F (centres undefined) | 4.18
Cn1ccnc1CN1CCC2(CC1)COC2 | 24.23

Compound | INHIBITION [%]
CCc1cnc(C)nc1N(C)CCCc1cnn(C)c1 | -32.88
Cc1nc(C(=O)N(C)[C@@H]2CCC[C@@H](Oc3ccccc3)[C@@H]2O)co1 | 9.47
CCOCCCNC(=O)C1(C)CCC(=O)N1c1ccccc1OC (centres undefined) | -15.25
CC(=O)NC1CCCN(C(=O)Nc2nnc(C(C)C)s2)C1 (centres undefined) | 20.14
Cc1ccsc1CN1CCn2c(COc3cccnc3)cnc2C1C (centres undefined) | 3.63
CCN(C)C(=O)c1cc(-c2ccn(C(C)C)n2)n2ccccc12 | -8.84
CCS(=O)(=O)c1ccccc1N1CCC(NC(=O)NC2CCCC2)CC1 | 64.71
CN1CCN(c2ccccc2NC(=O)NCCc2ccccc2)CC1 | -10
CCOc1ccc(Oc2cc(N)ccn2)cc1 | 4
CC1(C(=O)NCc2cccnc2Oc2ccc(F)cc2F)CCCNC1 (centres undefined) | -20.29
Fc1ccc(-c2cnc(C3CCNCC3)cn2)cc1 | 14.8
O=C(C1CCOCC1)N1CCc2ncc(CN3CCCCC3)n2CC1 | 41.28
N[C@H]1CN(C(=O)c2ccc(Cl)cc2O)C[C@@H]1C1CC1 | -6.83
CC(=O)N1CCOC(c2cc(N3CC(O)C3)nc(C)n2)C1 (centres undefined) | 18.8
COCCc1noc(CNC(C)(CO)C2CCCCC2)n1 (centres undefined) | 65.79
Fc1cccc(NCc2ncc[nH]2)c1 | 51.08
COCC(=O)N1CCN(S(=O)(=O)c2cccs2)[C@H]2CS(=O)(=O)C[C@H]21 | 18.77
CS(=O)(=O)N1C[C@@H](Oc2ccccn2)[C@H]2OCCC[C@H]21 | 50.72
COCCO[C@H]1CCN(C(=O)c2ccsc2)[C@H]1Cc1cnn(C)c1 | -10.92
CCCc1noc(C(C)S(=O)(=O)Cc2nc(C3CC3)no2)n1 (centres undefined) | -7.66
Cc1nc(C2CCCN(C(=O)c3ccc(OCC4CC4)nc3)C2)no1 (centres undefined) | 28.65
CC(C(=O)N1CCn2cncc2C1)N1C[C@@H](C)O[C@@H](C)C1 (some centres undefined) | -28.11
CNC(=O)[C@H]1C[C@H]2CN(Cc3cccc(C)c3)C[C@@H]1O2 | 14.09
CC(C)n1cc(C(=O)NCCN(C)C)c2n[nH]c(=O)c-2c1 | 9.1
COc1ccc(C)cc1CN1CCOC(Cn2nc(C)nc2C)C1 (centres undefined) | 60.09
CN(Cc1ccncc1)C1COC2(CCN(Cc3nccn3C)CC2)C1 (centres undefined) | 64.31

Compound | INHIBITION [%]
CC(C)c1nn(C)c(Cl)c1CNCc1ccc2c(c1)OCCO2 | 8.37
O=C(c1ccoc1)N1CCC2(CC1)COC(COc1ccccn1)C2 (centres undefined) | 24.51
O=C(NCCN1CCOCC1)c1ccc(-n2ccc3ccccc32)s1 | 52.4
Cn1cccc1C(=O)N1CCC2(CC1)CC(N1CCOCC1)C2 | 35.89
N#CCSCC(=O)NCC1CCCCC1 | -64.85
O=C(Cn1nc(C(F)(F)F)c(Br)c1C1CC1)N1CCOCC1 | 6.33
O=C(CC[C@@H]1CCCN2CCCC[C@H]12)NCCc1cc(O)ncn1 | -20.38
O=C(CCc1cccc(Cl)c1Cl)N1CCOCC1c1ncon1 (centres undefined) | 58.52
CCC[C@H]1CN(CCCO)C[C@@H]1NC(=O)Cn1cc(C)cn1 | 3.97
Cc1ccc(CN(C)C(=O)CN2CC(n3cccn3)C2)o1 | 3
Cc1noc(C)c1C(=O)N1Cc2ncn(C)c2C(COCC(C)C)C1 (centres undefined) | 25.92
CCC(NC(=O)NCc1nncn1CC)c1ccc(OC)cc1 (centres undefined) | -53.08
Cc1nn(C)c(Cl)c1C1CCCN1C(=O)c1cc[nH]n1 (centres undefined) | 47.57
Cc1cc(NCCNc2ccc(C#N)cn2)nc(C)n1 | 21.81
Cc1nc(C)n(C2CCCN(C(=O)c3cscn3)C2)n1 (centres undefined) | -13.94
Cc1cnc(Nc2cccc(C3CCCN3C(=O)CO)n2)s1 (centres undefined) | 35.31
CC(C)(C(=O)N1CCCC(OCc2cccnc2)C1)n1cccc1 (centres undefined) | 27.81
CC(N(C)Cc1nc2c(cnn2C)c(=O)[nH]1)C(C)(C)C (centres undefined) | 62.46
Cc1ncsc1CCC(=O)NC1CCN(c2ncccc2C#N)CC1 | 51.81
N#Cc1ccc(OC2CCN(C(=O)c3ccc(Br)o3)CC2)nc1 | -2.43
COC(=O)c1ccc(CN(C)C(=O)c2cnsn2)cc1 | -18.04
Cc1ccc(NC(=O)Nc2cnc(N3CCN(C)CC3)nc2)cc1 | -4.34
Cc1ccc(CN2C[C@H](OCC3CCN(C)CC3)[C@H]3COC[C@H]32)o1 | -14.64
Cc1cc(C2CCCCN2C(=O)CN2C(=O)OC(C)(C)C2=O)no1 (centres undefined) | 13.51
CC(Cc1ccccc1Cl)NC(=O)Nc1cnn(CC(N)=O)c1 (centres undefined) | -7.81
O=C(NCc1ccccc1)N1CCn2c(Cn3cccn3)cnc2C1 | 6.33

Compound | INHIBITION [%]
CCOC(=O)c1n[nH]cc1CN1CCOC(Cc2ccccc2)C1 (centres undefined) | -30.18
CCc1nnc(C(C)N2CCN(CCC(C)(C)C)CC2)o1 (centres undefined) | 38.97
COc1c(CNCc2ccc(N3CCCC3)nc2)c(C(C)C)nn1C | 20.57
O=C1NC2(CCN(CC3CC3)CC2)CC1c1ccccc1 (centres undefined) | 11.18
Cc1nc(NCc2nonc2C)cc(C(C)Cn2nc(C)c(C)c2C)n1 (centres undefined) | 84.94
CSCCc1nc(-c2ccc3c(c2)OCO3)n(C)n1 | 12.74
CC1=C[C@@H](CC#N)[C@H](C(C)C)C[C@H]1CC(=O)N1CCN(CCO)CC1 | -3.1
CCN(Cc1cccc(F)c1)Cn1nc(C)c2c(C)onc2c1=O | 9.17
CCc1nccn1C1CCCN(C(=O)c2ccc3c(c2)OCCO3)C1 (centres undefined) | -14.17
CCn1cncc1CNc1ccc(-c2nc(CC(C)C)no2)cn1 | -15.11
COc1ccc(OC)c(CCNc2ncc(S(N)(=O)=O)s2)c1 | -0.95
COc1cccc(C(=O)N2CCC3(CCC(=O)N(C(C)C)C3)CC2)c1C | 63.37
O=C([C@H]1C[C@@H]2CCN(C3CCOCC3)C[C@H]2O1)N1CCCC1 | 18.65
COCCNC(=O)Cn1c(-c2ccco2)cc2cccnc21 | 37.87
CCSc1nc(N)c(NC(=O)c2ccc(C)cc2)c(=O)[nH]1 | 7.1
Cn1ccc(C(=O)N2CCCC2c2cc[nH]n2)n1 (centres undefined) | 16.43
Cc1ccc(C2COCCN2C(=O)c2ccc(F)c(F)c2)o1 (centres undefined) | 70.24
CCn1c(CN2CCCC(O)(c3ccc(F)cc3)CC2)cnc1SC (centres undefined) | 49.87
FC(F)(F)C1CCc2nnc(CNCc3ccsc3)n2C1 (centres undefined) | -14.84
COc1cc(C(=O)N(Cc2cnn(C)c2)C(C)C)ccc1OCC(N)=O | -61.5
COc1ccccc1OCC(=O)NCC(O)(c1ccccc1)C1CC1 (centres undefined) | 22.75
Cn1cc(CN2CCc3ncnc(N4CCOCC4)c3CC2)cn1 | -15.83
CCN1C(=O)CCCC12CCCN(C(=O)c1cnccn1)C2 (centres undefined) | -41.21
CCC[C@H]1CN(CCS(C)(=O)=O)C[C@@H]1NC(=O)Cn1cc(C)cn1 | 55.44
CSCC(CCO)NC(=O)Nc1cccc(Br)c1C (centres undefined) | -29.43
COC(=O)C(c1cc(F)ccc1F)N(C)C(=O)c1ccnc(C)n1 (centres undefined) | -12.91
